Compound activity deposited in PubChem BioAssay by Columbia University Molecular Screening Center.
E-sel TNF inh – E-selectin induction blockers in HUVEC – imaging, immunofluorescence, high content, primary screen. HUVEC TNFa-induced E-selectin immunofluorescence. inhibition, % at 2 µM. hit rate 0.71% among 120,000. AID 1246, 2008;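 active means inhibition above the batch mean plus 3 SD, and confirmed as a hit on visual image review, cut at about 43% in these data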;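 further: 0% = TNF-stimulated DMSO wells and 100% = unstimulated control wells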
F-actin modifier – modifiers of F-actin cytoskeleton organization, primary screen, imaging, HUVEC, phalloidin staining, high-content imaging; HUVEC TNFa F-actin phalloidin imaging; inhibition, % at 2 µM; hit rate 0.18% among 91,000; AID 836, 2007;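 active means inhibition above the batch mean plus 3 SD and confirmed as a hit by visual image inspection, cut at about 30% in these data, passing the limit was not always enough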
TNFa cytotox – cytotoxicity in TNFa-stimulated HUVEC, primary screen, cytotoxicity control for VCAM1 expression modulator project, imaging, Hoechst nuclei count; HUVEC TNFalpha-stimulated, Hoechst cell count; hit rate 0.17% among 93,000; AID 848, 2007; cell count reduction, % at 2 µM;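 active means cell count reduction exceeding the screen mean by over 5 SD, scaled to untreated wells per plate, cut at about 78% in these data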;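 further: cells counted after 24 h of TNF alpha exposure following the 1 h pretreatment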
VCAM1 TNFa inh – inhibitors of TNFa-induced VCAM1 expression, primary screen, imaging, HUVEC, TNFa stimulus, immunofluorescence; AID 802, 2007; HUVEC TNFa-induced VCAM-1 immunofluorescence, high-content imaging; hit rate 0.48% among 95,000; inhibition, % at 2 µM;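 active means inhibition above the batch mean plus 3 SD, with images confirmed as a hit by eye, cut at about 37% in these data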;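 further: 0% = TNF-stimulated DMSO wells and 100% = unstimulated control wells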
* marks the source's active call; other numbers are inactive results; . = no result shown. Rows were chosen to be rich in hits. Some 1.2% of all compounds tested hit in one or more screens of this group.

SMILES	E-sel TNF inh	F-actin modifier	TNFa cytotox	VCAM1 TNFa inh
O=C1CC(c2ccccc2)SC(N(c2ccccc2)c2ccccc2)=N1 (configuration not stated)	62*	.	.	.
C#CC(=O)N(c1cc(OC)ccc1OC)C(C(=O)NC1CCCC1)c1cccs1 (configuration not stated)	58*	9	15	35
CCOC(=O)N1CCC(NC(=O)c2ccc(CNS(=O)(=O)c3ccc(F)cc3)cc2)CC1	.	76*	-51	-9
Cc1ccccc1-c1cc(-c2ccccc2O)on1	2	-30	2	47*
CC(=O)c1cccc(NS(=O)(=O)c2c(C)noc2C)c1	.	60*	-45	15
c1cc2c(cc1CN1CCOCC1)OCO2	20	-8	3	-4
CCC(C(=O)OC)n1c(-c2ccccc2)nc2ccccc2c1=O (configuration not stated)	64*	.	.	.
Cc1cc(C)cc(NC(=O)CC2NCCNC2=O)c1 (configuration not stated)	.	22	-29	86*
C/C(=N\NC(=O)CN(c1ccccc1Br)S(C)(=O)=O)c1ccc2c(c1)OCCO2	66*	.	.	.
O=Cc1cc2ccccc2nc1SCCCF	3	.	.	.
Cc1ccc(NC(=O)C2=C(c3ccccc3)S(=O)(=O)CCS2(=O)=O)cc1	79*	.	.	.
CCOC(=O)c1ccc(CNC(=O)CCC(=O)O)cc1	15	34*	-1	10
CCN1CCN(S(=O)(=O)c2cccc([N+](=O)[O-])c2)CC1	11	-15	-4	4
Cc1cc(C(=O)N/N=C/c2ccco2)n[nH]1	-7	.	.	.
CCN(CC(=O)NCc1ccccn1)S(=O)(=O)c1ccc(Cl)cc1	-2	6	79*	17
O=C(CSc1ccccc1C(=O)O)NCC1CCCCC1	-13	.	.	.
CC(/C=C/c1ccco1)=N\NC(=O)c1cc(C)[nH]n1	100*	61*	-18	3
CCOC(=O)C1=NNC2(c3ccc(C)cc3)C(=O)N(c3ccc(Cl)cc3)C(=O)C12 (configuration not stated)	2	.	.	.
Cc1ccc(NC(=O)CCn2c(=O)oc3ccccc32)cc1	.	35	-30	9
COc1ccc(N2C(=O)CC(NC3CCCCNC3=O)C2=O)cc1 (configuration not stated)	-5	35*	-47	11
CCOc1cc(C(=O)Nc2ccc3c4c(cccc24)C(=O)N3CC)cc(OCC)c1OCC	-19	-18	6	15
CN1CCN(c2ncnc3c2sc2nc(N4CCOCC4)c4c(c23)CCC4)CC1	-1	2	-10	26
COc1ccc(NC(=O)C2CCCN2S(=O)(=O)c2ccc(F)cc2)cc1 (configuration not stated)	.	1	-17	2
Cc1ccc(NC(=O)c2ccc(OC(=O)CCN3C(=O)c4ccccc4C3=O)cc2)cc1	44*	-9	6	0
CC12C=CC3(O1)C(C(=O)N(c1cccnc1)C3C(=O)NC1CCCCC1)C2C(=O)Nc1ccccc1 (configuration not stated)	8	6	-24	8
SMILES	E-sel TNF inh	F-actin modifier	TNFa cytotox	VCAM1 TNFa inh
CCN(CC(=O)NC1CCCCC1)S(=O)(=O)c1ccc(Cl)cc1	-5	8	13	14
O=C(/C=C/c1ccc2c(c1)OCO2)Nc1nc2ccccc2s1	62*	.	.	.
CCOC(=O)Cc1csc(NC(=O)COc2ccc(N(C)S(=O)(=O)c3ccc(C)cc3)cc2)n1	5	-5	76	91*
Cc1nnc(SCc2cn3ccsc3n2)n(N)c1=O	-14	31	82*	62*
CCNc1nc(Oc2ccc(C(=O)OC)cc2)nc(N(C)C)n1	3	-38	79*	8
CCN1C/C(=C\c2cccc([N+](=O)[O-])c2)C(=O)/C(=C/c2cccc([N+](=O)[O-])c2)C1	100*	.	.	.
N#Cc1c(NCc2ccccc2)ccnc1NCc1cccnc1	-18	38	.	93*
NC(=O)c1ccc(-c2ccc(Br)cc2)o1	43*	-3	-10	-8
COc1cc(CN2CCN(c3ccc(C)cc3)CC2)cc([N+](=O)[O-])c1O	100*	5	-7	9
Cc1ccc(-n2c(CSc3nc(C)cc(C)n3)nnc2SCC(=O)NCc2ccco2)cc1	35	-2	-5	-21
COc1ccc(CNC(=O)c2ccc(CNc3c(NC4CCCCC4)c(=O)c3=O)cc2)cc1	-22	.	.	.
